This note sets out measurements from PubChem BioAssay.

Assay [1] in a line: antimalarial activity against Dd2 strain (AID 2302;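 active = growth inhibition above 50% at the single 2 µM test dose, taken to imply half-maximal potency below 2 µM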;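 note: 0% = DMSO untreated growth and 100% = chloroquine plus artemisinin killed control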). The note with it: P. falciparum Dd2 in RBCs, LDH growth readout, 72 h; at 2 µM; active compounds read high.
Assay [2] in a line: HepG2 cytotoxicity, primary screen, cytotoxicity control for P. falciparum antimalarial project, cell-based, ATP luminescence (AID 2303;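 active = inhibition above 50%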;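 note: 0% = DMSO wells and 100% = digitonin-killed cells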). Conditions: HepG2 viability, 24-48 h, at 10 µM, active compounds read high.
Assay [3] addresses L-lactate dehydrogenase (Plasmodium falciparum (isolate CDC / Honduras)) (UniProt Q27743). The experiment in a line: PfLDH activity inhibition – cell lysate, 3D7 strain, counter-screen for P. falciparum growth inhibition project (AID 2304).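 Note: 0% = vehicle and 100% = reference inhibitor.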 Conditions: P. falciparum 3D7 crude extract, LDH APAD/NBT absorbance; at 2 µM; active compounds read high. Background: Counterscreens check selectivity or assay interference.

Assay [4] in a line: inhibition of 3D7 malaria parasite growth – strain 3D7 (AID 2306).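 Note: 0% = DMSO wells and 100% = chloroquine plus artemisinin control wells.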 Conditions: P. falciparum 3D7 erythrocytic growth, LDH absorbance, 72 h; at 2 µM; active compounds read high.
Assay [5] addresses Calcium-dependent protein kinase 1 (Plasmodium falciparum (isolate 3D7)) (UniProt P62344). The experiment in a line: PfCDPK1 kinase inhibitors, biochemical, TCAMS library (AID 1159585; cut-off not given, nearly all actives have IC50 up to about 0.98 µM;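 note: inhibitors leave more ATP so luminescence rises with inhibition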). The note with it: recombinant PfCDPK1, Kinase-Glo ATP depletion luminescence. Background: In Kinase-Glo more light means more ATP remaining.
For assay [6], the target named is Plasmodium falciparum protein kinase 6 (PK6, PF3D7_1337100) (UniProt Q8IDW1). The experiment in a line: PfPK6 kinase inhibitors, biochemical, TCAMS library (AID 1159586). Conditions: recombinant PfPK6, Kinase-Glo ATP depletion luminescence.
Plasmodium falciparum protein kinase 6 (PK6, PF3D7_1337100), sequence (Q8IDW1 1-305): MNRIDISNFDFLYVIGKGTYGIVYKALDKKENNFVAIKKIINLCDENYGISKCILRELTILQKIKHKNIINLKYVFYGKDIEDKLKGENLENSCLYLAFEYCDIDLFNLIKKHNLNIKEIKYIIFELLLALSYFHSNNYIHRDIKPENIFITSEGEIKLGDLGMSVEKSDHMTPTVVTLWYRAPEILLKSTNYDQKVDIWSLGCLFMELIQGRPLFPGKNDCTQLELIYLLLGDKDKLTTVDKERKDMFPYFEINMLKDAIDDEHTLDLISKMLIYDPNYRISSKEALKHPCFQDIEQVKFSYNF
Assay [7] concerns the target Protein kinase 7 (PK7), Plasmodium falciparum 3D7 (PF3D7_0213400) (UniProt Q7YTF7). The experiment in a line: inhibition of Plasmodium PK7 catalytic activity – biochemical, TCAMS antimalarial set, Kinase-Glo luminescence (AID 1159587). The note with it: recombinant PfPK7, Kinase-Glo ATP depletion luminescence.
Assay [8] has as its target Calcium-dependent protein kinase 4 (Plasmodium falciparum (isolate 3D7)) (UniProt Q8IBS5). The experiment in a line: PfCDPK4 kinase inhibitors, biochemical, TCAMS library (AID 1159588; cut-off not given, nearly all actives have IC50 up to about 0.91 µM). Conditions: recombinant PfCDPK4, Kinase-Glo ATP depletion luminescence.

Each structure is given as a SMILES string. A number with no mark means an inactive call. For part of these data: Measured potencies and affinities stand elsewhere. The source made the active and inactive calls. Unless noted, the rule behind the calls is not given here.

Calcium-dependent protein kinase 4 (Plasmodium falciparum (isolate 3D7)), sequence (Q8IBS5 whole entry, looked up): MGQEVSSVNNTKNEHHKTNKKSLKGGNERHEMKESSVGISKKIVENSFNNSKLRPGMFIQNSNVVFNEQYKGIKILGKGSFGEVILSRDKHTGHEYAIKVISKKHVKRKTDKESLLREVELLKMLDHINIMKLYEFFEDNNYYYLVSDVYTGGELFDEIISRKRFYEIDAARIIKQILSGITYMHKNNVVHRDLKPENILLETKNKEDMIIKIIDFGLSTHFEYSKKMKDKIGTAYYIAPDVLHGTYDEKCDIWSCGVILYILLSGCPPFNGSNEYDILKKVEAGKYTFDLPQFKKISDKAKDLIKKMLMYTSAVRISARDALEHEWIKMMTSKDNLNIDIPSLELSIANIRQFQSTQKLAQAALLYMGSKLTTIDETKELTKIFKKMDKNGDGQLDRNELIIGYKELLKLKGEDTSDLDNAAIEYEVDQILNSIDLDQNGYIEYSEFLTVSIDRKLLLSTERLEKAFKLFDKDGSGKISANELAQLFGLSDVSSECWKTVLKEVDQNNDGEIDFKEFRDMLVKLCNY
Calcium-dependent protein kinase 1 (Plasmodium falciparum (isolate 3D7)), sequence (P62344 whole entry, looked up): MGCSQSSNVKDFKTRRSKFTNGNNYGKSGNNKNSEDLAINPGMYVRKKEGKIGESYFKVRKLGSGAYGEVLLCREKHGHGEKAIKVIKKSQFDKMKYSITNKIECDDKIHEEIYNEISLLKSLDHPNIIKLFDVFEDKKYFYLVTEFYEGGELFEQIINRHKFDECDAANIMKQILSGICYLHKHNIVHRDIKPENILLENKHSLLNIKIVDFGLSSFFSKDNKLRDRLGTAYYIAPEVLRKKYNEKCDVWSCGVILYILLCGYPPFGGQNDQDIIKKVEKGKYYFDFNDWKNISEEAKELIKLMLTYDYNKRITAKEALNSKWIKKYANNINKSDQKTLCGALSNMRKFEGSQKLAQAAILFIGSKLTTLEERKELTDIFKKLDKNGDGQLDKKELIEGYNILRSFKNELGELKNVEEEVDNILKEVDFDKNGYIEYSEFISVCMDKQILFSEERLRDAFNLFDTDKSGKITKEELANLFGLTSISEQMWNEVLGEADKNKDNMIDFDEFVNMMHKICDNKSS
L-lactate dehydrogenase (Plasmodium falciparum (isolate CDC / Honduras)), sequence (Q27743 whole entry, looked up): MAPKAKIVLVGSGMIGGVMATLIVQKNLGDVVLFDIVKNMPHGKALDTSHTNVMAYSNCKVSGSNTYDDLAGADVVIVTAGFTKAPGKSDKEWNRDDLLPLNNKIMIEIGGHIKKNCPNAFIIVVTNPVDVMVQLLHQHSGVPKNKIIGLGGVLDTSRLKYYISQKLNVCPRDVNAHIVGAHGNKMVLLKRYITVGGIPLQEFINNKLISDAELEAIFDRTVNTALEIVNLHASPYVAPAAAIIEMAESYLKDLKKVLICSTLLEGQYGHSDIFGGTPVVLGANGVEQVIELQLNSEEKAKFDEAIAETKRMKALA
Protein kinase 7 (PK7), Plasmodium falciparum 3D7 (PF3D7_0213400), sequence (Q7YTF7 1-343): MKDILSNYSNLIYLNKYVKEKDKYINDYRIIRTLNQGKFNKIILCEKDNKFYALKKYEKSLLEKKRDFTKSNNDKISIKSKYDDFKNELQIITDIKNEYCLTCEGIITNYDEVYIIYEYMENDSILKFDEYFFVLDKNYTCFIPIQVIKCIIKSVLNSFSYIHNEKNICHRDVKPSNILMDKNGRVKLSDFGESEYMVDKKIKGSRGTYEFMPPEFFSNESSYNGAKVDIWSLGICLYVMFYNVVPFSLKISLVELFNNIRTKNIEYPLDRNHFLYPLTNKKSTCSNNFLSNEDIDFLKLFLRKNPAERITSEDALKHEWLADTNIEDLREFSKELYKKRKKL

For the molecule `COc1ccc2ncc(F)c(CCN3C[C@H](CNCc4cc(F)c5c(c4)NC(=O)CO5)[C@H](O)C3)c2n1`, the growth inhibition is 23% in assay [1] and 94% (active) in assay [4]. Besides, the inhibition (as a rule, the change of the read-out against control, counted positive when it falls) in assay [2] is 3%; in assay [3], -7%. The result in assay [5], in assay [6], in assay [7] and in assay [8] was inactive.
Regarding `COc1ccc2nc3cc(Cl)ccc3c(NCCN(C)C)c2c1`, the figures for the growth inhibition in assay [1] and in assay [4] were 100% (active) and 102% (active), respectively. For the same molecule, the inhibition is 4% in assay [2] and -2% in assay [3]. For the same molecule, the outcome in assay [5], in assay [6], in assay [7] and in assay [8] was inactive.
On to `O=C(Nc1ccc(Cl)c(-c2nc3ccccc3[nH]2)c1)c1ccc(-c2ccc(Cl)cc2)o1`, for which the growth inhibition in assay [1] is 22%; in assay [4], 89% (active). Moreover, the values for the inhibition in assay [2] and in assay [3] were 16% and 0%, respectively. Also, the result in assay [5], in assay [6], in assay [7] and in assay [8] was inactive.
`CC(C)(Oc1c(C2CCN(CCCCNC(=O)c3ccc(-c4ccc(C#N)cc4)cc3)CC2)ccc2c1CCCC2)C(N)=O`: the growth inhibition was 82% (active) in assay [1] and 100% (active) in assay [4]. Further, the inhibition in assay [2] is 34%; in assay [3] it was 6%. For the same molecule, the outcome in assay [5], in assay [6], in assay [7] and in assay [8] was inactive.
As for `COc1ccc(CNCc2ccc(F)cc2)cc1-c1ccc(S(=O)(=O)NCCN2CCCC2)s1`, the growth inhibition in assay [1] is 65% (active); in assay [4] it was 101% (active). Also, the inhibition was 61% (active) in assay [2] and -1% in assay [3]. The outcome in assay [5], in assay [6], in assay [7] and in assay [8] was inactive.
For `CCc1ccc(CN2CCC(CNC(=O)c3cc(-c4ccccc4Cl)cs3)C2)cc1` (stereo not drawn), the growth inhibition in assay [1] is 0%; in assay [4] it was 98% (active). The inhibition in assay [2] is 14%; in assay [3], -2%. For the same molecule, the result in assay [5], in assay [6], in assay [7] and in assay [8] was inactive.
In the case of `Cc1ccc(F)c(OCC2CCN(c3ncc(C(=O)NC4CC4)cc3Cl)CC2)c1`, the growth inhibition in assay [1] was 95% (active); in assay [4], 96% (active). The results for the inhibition in assay [2] and in assay [3] were 9% and -3%, respectively. The result in assay [5], in assay [6], in assay [7] and in assay [8] was inactive.
Regarding `NCCNc1ccnc2cc(Cl)ccc12`, the growth inhibition is 54% (active) in assay [1] and 101% (active) in assay [4]. Also, the inhibition in assay [2] was 9%; in assay [3], 4%. Moreover, the outcome in assay [5], in assay [6], in assay [7] and in assay [8] was inactive.
As to `CC(CN(C)C)C(=O)Nc1ccc(-c2ccc(-c3nc4ccccc4[nH]3)s2)cc1` (stereo not drawn), the growth inhibition in assay [1] was 86% (active); in assay [4], 100% (active). Also, the values for the inhibition in assay [2] and in assay [3] were 14% and 5%, respectively. Moreover, the result in assay [5], in assay [6], in assay [7] and in assay [8] was inactive.
As for `CCCC(=O)c1cnc2c(Oc3cc(Cl)ncn3)cccc2c1Nc1ccccc1C`, the growth inhibition in assay [1] was 85% (active); in assay [4], 99% (active). The inhibition in assay [2] and in assay [3] was 6% throughout. The outcome in assay [5], in assay [6], in assay [7] and in assay [8] was inactive.
For the molecule `Cc1cc2c(cc1C(F)(F)F)N(C(=O)Nc1cc(OCCN(C(C)C)C(C)C)cc(C(F)(F)F)c1)CC2`, the growth inhibition in assay [1] was 86% (active); in assay [4], 100% (active). Further, the inhibition is 42% in assay [2] and -2% in assay [3]. Moreover, the result in assay [5], in assay [6], in assay [7] and in assay [8] was inactive.
`O=C(/C=C/c1ccc(Cl)c(Cl)c1)NCCCCCN1CCC(NC(=O)Nc2cc(F)cc(F)c2)CC1`: the growth inhibition in assay [1] was 6%; in assay [4] it was 101% (active). The values for the inhibition in assay [2] and in assay [3] were 80% (active) and -3%, respectively. Besides, the outcome in assay [5], in assay [6], in assay [7] and in assay [8] was inactive.
Regarding `CCN(CC)CCN(Cc1ccc(-c2ccc(C(F)(F)F)cc2)cc1)C(=O)Cn1c(CCc2cccc(F)c2F)c(C)c(=O)c2ccccc21`, the figures for the growth inhibition in assay [1] and in assay [4] were 52% (active) and 87% (active), respectively. In addition, the inhibition in assay [2] is 61% (active); in assay [3] it was 3%. The result in assay [5], in assay [6], in assay [7] and in assay [8] was inactive.
For `CN1CCN(Cc2ccc(-c3cccc(-c4nc5ccccc5[nH]4)c3)cc2)CC1`, the growth inhibition in assay [1] was 6%; in assay [4], 93% (active). Also, the inhibition in assay [2] was 21%; in assay [3], 3%. The outcome in assay [5], in assay [6], in assay [7] and in assay [8] was inactive.
On to `Cc1cc(NCCC(=O)Nc2ccccc2)nc(NCCc2cccnc2)n1`, for which the growth inhibition in assay [1] was 4%; in assay [4], 84% (active). The inhibition in assay [2] was -1%; in assay [3] it was -2%. Moreover, the outcome in assay [5], in assay [6], in assay [7] and in assay [8] was inactive.
Consider `CC(C)CNCc1cccc(-c2ccc(CNc3ccc4ncccc4c3)cc2)c1`, for which the values for the growth inhibition in assay [1] and in assay [4] were 32% and 94% (active), respectively. In addition, the inhibition was 13% in assay [2] and -3% in assay [3]. Moreover, the outcome in assay [5], in assay [6], in assay [7] and in assay [8] was inactive.
Take `Cc1cccn2c(=O)c3cc(C(=O)NCCN4CCOCC4)c(=N)n(CCc4ccccc4)c3nc12`: the growth inhibition in assay [1] is 85% (active); in assay [4], 100% (active). Further, the results for the inhibition in assay [2] and in assay [3] were 13% and 1%, respectively. The result in assay [5], in assay [6], in assay [7] and in assay [8] was inactive.
Consider `CC(C)C1=CC(=NOS(=O)(=O)c2ccccc2)C=C(C(C)C)C1=O`, for which the values for the growth inhibition in assay [1] and in assay [4] were 74% (active) and 92% (active), respectively. The inhibition in assay [2] is 23%; in assay [3], -3%. For the same molecule, the result in assay [5], in assay [6], in assay [7] and in assay [8] was inactive.
In the case of `Cc1ccc(N2C(=O)C3C(C2=O)[C@]2(c4ccccc4)C(=O)[C@@]3(c3ccccc3)C(c3ccccc3)=C2c2ccccc2)c(C)c1` (stereo partly drawn), the growth inhibition in assay [1] and in assay [4] was 96% (active) throughout. Besides, the results for the inhibition in assay [2] and in assay [3] were 3% and 6%, respectively. The outcome in assay [5], in assay [6], in assay [7] and in assay [8] was inactive.
Take `CC(C)N1CCN(C(CN2CCN(CCCOc3ccccc3-c3ccccc3)CC2)c2ccc(F)cc2)CC1` (stereo not drawn): the growth inhibition in assay [1] is 96% (active); in assay [4], 100% (active). The figures for the inhibition in assay [2] and in assay [3] were 98% (active) and 5%, respectively. For the same molecule, the result in assay [5], in assay [6], in assay [7] and in assay [8] was inactive.
`Cc1[nH]c2ccc(NS(C)(=O)=O)cc2c1C1CCN(CCC2CCN(C(=O)/C=C/c3ccc(Cl)c(Cl)c3)CC2)CC1`: the growth inhibition was 94% (active) in assay [1] and 100% (active) in assay [4]. The results for the inhibition in assay [2] and in assay [3] were 23% and -1%, respectively. Besides, the result in assay [5], in assay [6], in assay [7] and in assay [8] was inactive.
